# In PubChem BioAssay AID504834 (National Center for Advancing Translational Sciences (NCATS), 2011):
# The campaign covered roughly 320,000 compounds. About 22,000 (6.9%) were called active. A call without a number means that no potency is given here. About 27% were inconclusive and are not listed. Calls follow the shape of the dose curve; as a rule, active = well fitted inhibition curve with a large enough effect; inconclusive = small, poorly fitted or top-dose-only effect, or another doubt; inactive = no such curve, though single readings can be large or run the other way. This excerpt belongs to a sample that is enriched for actives.
# Test: Primary qHTS for delayed death inhibitors of the malarial parasite plastid, 96 hour incubation
# Conditions: P. falciparum luciferase reporter growth; series mostly up to 28.7 µM
# In short: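 Compounds incubated with erythrocytes infected by luciferase-expressing P. falciparum (2% hematocrit, 0.05% parasitemia final) for 96 hours, 37 C in 5% CO2. Growth inhibition scored as decreased luciferase luminescence.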
# Potency is read from the fitted curve at half-maximal effect.
row,Structure (SMILES),Potency
1,CCN(CC)CCCN=C(N)N,inactive
2,COc1ccc(C(=O)N/N=C(\C)CC(=O)Nc2ccc(Cl)cn2)cc1,inactive
3,CC(C)(CNC(=O)c1cc(=O)[nH]c2ccccc12)N1CCOCC1,inactive
4,Nc1ncc(CN2CCCC(C(=O)Nc3ccc(-c4ccco4)cc3)C2)cn1 (centres undefined),inactive
5,COc1ccc(N2CCN(C(=O)C3CCN(S(=O)(=O)c4ccc(C)cc4)CC3)CC2)cc1,inactive
6,CCCCN(C)C(=O)c1ccc2c(c1)N(CC)C(=O)c1ccccc1S2(=O)=O,10.4 µM (active)
7,O=C(Nc1ccc(Br)cc1)c1cc(S(=O)(=O)Nc2ccccn2)ccc1Cl,inactive
8,COC(=O)c1ccc(S(=O)(=O)N2CCc3ccccc3C2)cc1,inactive
9,CCOC(=O)c1sc2nc(C)nc(SCC(N)=O)c2c1C,inactive
10,COc1cccc(-c2cccc(NC(=O)C3CCN(C4CCC4)CC3)c2)c1,inactive
11,Cc1nc(SCC(=O)N2CC(=O)Nc3ccccc32)c2c(C)c(C)sc2n1,inactive
12,Cc1ccc(-n2ncc3c2ncn2nc(-c4ccco4)nc32)c(C)c1,inactive
13,Cc1ccc(CNC(=O)[C@@H](NC(=O)Cc2ccccc2)C(C)C)cc1,inactive
14,Cc1cc(C(=O)OC(C)C(=O)NC2CCCCC2C)c(C)o1 (centres undefined),inactive
15,CN(C)C(=O)COC(=O)c1cccc(S(=O)(=O)N2CC3(C)CC2CC(C)(C)C3)c1 (centres undefined),inactive
16,COc1cc(OC)c(-n2c(C)cc(C=O)c2C)cc1Cl,13.1 µM (active)
17,OCC1(CCc2ccccc2)CCN(Cc2ccc3nsnc3c2)CC1,11.7 µM (active)
18,CCn1c(=S)sc2c(=O)n(CC(=O)Nc3ccc(OC)cc3)c(C)nc21,inactive
19,O=C1NC(c2cccc(Cl)c2)Nc2ccccc21 (centres undefined),inactive
20,Cc1ccc(S(=O)(=O)NCc2nc3ccccc3c(=O)n2N)cc1,inactive
21,COc1cc(Cl)ccc1OCc1cc(C(=O)N2CC[C@@H]3CCCC[C@H]3C2)no1,inactive
22,Cn1c(=O)c2c(nc(SCC(=O)Nc3ccccc3N3CCCCC3)n2C)n(C)c1=O,inactive

row,Structure (SMILES),Potency
1,COc1ccc(CS(=O)/C(Cl)=C(/Cl)C(=O)Nc2ccc(OC)nc2)cc1 (centres undefined),2.94 µM (active)
2,Cc1c(NC(=O)C(C)Oc2cccc(Cl)c2)c(=O)n(-c2ccccc2)n1C (centres undefined),inactive
3,O=c1cc(Cl)c2ccccc2n1-c1ccccc1,inactive
4,Cc1cc(C)cc(C(=O)NCCN2CCOCC2)c1,inactive
5,O=C(NNC(=O)C1CCCC1)c1ccc(F)cc1,inactive
6,CCn1c(-c2ccncc2)n[nH]c1=S,inactive
7,Fc1ccc(OCc2nn3c(Cn4nnc5ccccc54)nnc3s2)cc1,inactive
8,COCCNC(=O)C1CCN(C(=O)C2CC(=O)N(c3ccc(C)cc3)C2)CC1 (centres undefined),inactive
9,COCCCNC(=O)[C@H]1N2C(=O)c3ccccc3C2SC1(C)C (some centres undefined),inactive
10,CCOC(=O)c1c(NC(=O)/C=C/c2ccco2)sc(C)c1C,2.33 µM (active)
11,COc1ccccc1C(=O)NCc1nnc(SC(C)C(=O)Nc2nccs2)n1C (centres undefined),inactive
12,Cc1ccc(OC(=O)c2c(C)nn(-c3ccccc3)c2C)cc1,inactive
13,O=C(NC1C2CC3CC(C2)CC1C3)c1ccc(N2CCNCC2)c([N+](=O)[O-])c1 (centres undefined),inactive
14,O=C1C2C3C=CC(C4CC34)C2C(=O)N1/N=C/c1ccc(-c2ccccc2[N+](=O)[O-])o1 (centres undefined),13.1 µM (active)
15,COc1ccc(Cl)cc1NS(=O)(=O)c1cccc(C(=O)NC2CCC(O)CC2)c1 (centres undefined),inactive
16,Cc1ccc(S(=O)(=O)N2CCN(C(=O)c3ccccc3-c3nc4ccccc4s3)CC2)c(C)c1,inactive
17,CC1=C(C(=O)Nc2ccccc2)SCCO1,inactive
18,Cn1cc(CNC(=O)c2ccc(OC3CCN(Cc4ccccn4)CC3)cc2)cn1,inactive
19,Cc1ccc2cc(/C=N/NC(=O)[C@@H]3CCCN3)c(Cl)nc2c1,inactive
20,C/C(=N\NC(=O)CC(C)C)c1c(C(F)(F)F)[nH]n(-c2nc3ccccc3s2)c1=O,inactive
21,COc1cccc(-c2cc(C(=O)N3CCN(c4ccccc4OC)CC3)no2)c1,inactive
22,O=C(N[C@@H](Cc1c[nH]c2ccccc12)C(=O)O)OCC1c2ccccc2-c2ccccc21,inactive

row,Structure (SMILES),Potency
1,C/C(=N/Nc1ccc(Cl)cc1)c1cnnc(-c2ccccc2)n1,0.522 µM (active)
2,CC(C)C(=O)Nc1oc(-c2ccccc2)cc1C#N,2.08 µM (active)
3,CC(=O)NS(=O)(=O)c1ccc2c(c1)Cc1cc(S(=O)(=O)NC(C)=O)ccc1-2,inactive
4,COc1ccc(C(=O)OC(C)C(=O)NC2CCCC2)cc1S(=O)(=O)N1CCOCC1 (centres undefined),inactive
5,C=CCNC(=S)N1CCc2[nH]c3ccccc3c2C1,inactive
6,O=C(/C=C/c1ccc(Cl)c([N+](=O)[O-])c1)c1cccnc1,inactive
7,CN(CC(=O)Nc1ccc(Cl)cc1)C(=O)CNC(=O)c1ccc2ccccc2c1,inactive
8,CN(C)CCNc1ccc(-c2n[nH]c(=O)c3ccccc23)cc1[N+](=O)[O-],inactive
9,O=C(CSc1ccc(-c2cccs2)nn1)Nc1ccccc1F,2.33 µM (active)
10,O=C(Nc1ccc(O)cc1)c1ccc(NC(=O)c2ccco2)cc1,inactive
11,COc1ccc(C(C(=O)NC(C)(C)C)N(Cc2ccc(F)cc2)C(=O)CCC(=O)Nc2cc(C)on2)cc1 (centres undefined),inactive
12,O=C(c1ccco1)N1CCN(C(=O)C2CC(c3ccc(Cl)c(Cl)c3)=NO2)CC1 (centres undefined),5.86 µM (active)
13,CCC(=O)c1ccc(OCC(=O)Nc2ccc(N3CCCCC3)cc2)cc1,inactive
14,CCc1cc2c(=O)n(-c3ccccc3)c(SCC(=O)O)nc2s1,inactive
15,Cc1c(NC(=O)CSCc2ccccc2)cccc1C(=O)O,10.4 µM (active)
16,CN1CCN(NC(=O)Nc2ccc(Br)cc2)CC1,inactive
17,CSCCC(NC(=O)c1ccc(Cl)cc1Cl)C(=O)NNC(=O)c1csc(N2CCOCC2)n1 (centres undefined),inactive
18,O=C(c1ccc(F)cc1)n1c(=S)nc2ccccn21,inactive
19,CN1CCN(c2ccc(S(=O)(=O)N3CCOCC3)cc2NC(=O)CCc2ccccc2)CC1,inactive
20,Cc1nn(C)c(Cl)c1CN1CCC(n2nccc2NC(=O)C2CCCC2)CC1,inactive
